About 2,000 (36%) of roughly 5,500 compounds were called active. Roughly 18% stayed inconclusive and do not appear here. Rule as the data show it: active = normalized growth mostly below about 0.91 (no sharp cut-off); inconclusive = no clear call, values can overlap the other calls; inactive = mostly above about 0.92. Some of the results follow.
Assay: chemical genetic growth profiling, strain panel (AID 1159580);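 also: tested at 20 µM; growth read once vehicle control cultures reached saturation at 30 °C; 1 = growth at the plate median or of vehicle wells; lower values mean less growth of the strain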
Settings: growth OD

Measured: normalized growth

O=C(O)C1=C[C@@H](O)[C@@H](O)[C@H](O)C1
inactive: S. cerevisiae deletion strains, locus YJR043C, strain POL32, stronger effect = lower value 1.02 | S. cerevisiae deletion strains, locus YJR066W, strain TOR1, stronger effect = lower value 0.928 | S. cerevisiae deletion strains, locus YJR075W, strain HOC1, stronger effect = lower value 1.01 | S. cerevisiae deletion strains, locus YKL009W, strain mrt4, stronger effect = lower value 1 | S. cerevisiae deletion strains, locus YKL068W, stronger effect = lower value 1 | S. cerevisiae deletion strains, locus YKL085W, strain MDH1 (second series), stronger effect = lower value 1.01 | S. cerevisiae deletion strains, locus YKL085W, strain MDH1, stronger effect = lower value 1.01 | S. cerevisiae deletion strains, locus YKL160W, strain elf1, stronger effect = lower value 0.987 | S. cerevisiae deletion strains, locus YKR001C, strain vps1, stronger effect = lower value 1.07 | S. cerevisiae deletion strains, locus YKR026C, strain gcn3, stronger effect = lower value 0.999 | S. cerevisiae deletion strains, locus YKR091W, strain srl3, stronger effect = lower value 0.969 | S. cerevisiae deletion strains, locus YLL001W, strain dnm1, stronger effect = lower value 0.995 | S. cerevisiae deletion strains, locus YLL026W, stronger effect = lower value 0.975 | S. cerevisiae deletion strains, locus YLL041C, strain sdh2, stronger effect = lower value 0.978 | S. cerevisiae deletion strains, locus YLR027C, strain aat2, stronger effect = lower value 0.996 | S. cerevisiae deletion strains, locus YLR039C, strain RIC1, stronger effect = lower value 1.1 | S. cerevisiae deletion strains, locus YLR058C, strain SHM2, stronger effect = lower value 1.01 | S. cerevisiae deletion strains, locus YLR102C, strain apc9, stronger effect = lower value 1.01 | S. cerevisiae deletion strains, locus YLR113W, strain HOG1, stronger effect = lower value 1.01 | S. cerevisiae deletion strains, locus YLR221C, strain rsa3, stronger effect = lower value 0.982 | S. cerevisiae deletion strains, locus YLR258W, strain gsy2, stronger effect = lower value 0.974 | S. cerevisiae deletion strains, locus YLR262C, strain YPT6 (second series), stronger effect = lower value 0.952 | S. cerevisiae deletion strains, locus YLR262C, strain YPT6, stronger effect = lower value 1.13 | S. cerevisiae deletion strains, locus YLR268W, strain sec22, stronger effect = lower value 1.05 | S. cerevisiae deletion strains, locus YLR320W, strain mms22, stronger effect = lower value 0.985 | S. cerevisiae deletion strains, locus YLR330W, strain CHS5, stronger effect = lower value 1.01 | S. cerevisiae deletion strains, locus YLR342W, strain FKS1 (second series), stronger effect = lower value 1.05 | S. cerevisiae deletion strains, locus YLR342W, strain FKS1, stronger effect = lower value 0.985 | S. cerevisiae deletion strains, locus YLR357W, strain rsc2, stronger effect = lower value 0.973 | S. cerevisiae deletion strains, locus YLR370C, strain arc18, stronger effect = lower value 0.994 | S. cerevisiae deletion strains, locus YLR371W, strain rom2, stronger effect = lower value 1.02 | S. cerevisiae deletion strains, locus YLR384C, strain iki3, stronger effect = lower value 0.979 | S. cerevisiae deletion strains, locus YLR418C, strain cdc73, stronger effect = lower value 0.986 | S. cerevisiae deletion strains, locus YML016C, strain PPZ1, stronger effect = lower value 1.02 | S. cerevisiae deletion strains, locus YML032C, strain rad52, stronger effect = lower value 0.993 | S. cerevisiae deletion strains, locus YML120C, strain ndi1, stronger effect = lower value 0.982 | S. cerevisiae deletion strains, locus YML124C, strain tub3, stronger effect = lower value 1 | S. cerevisiae deletion strains, locus YMR058W, strain fet3, stronger effect = lower value 0.973 | S. cerevisiae deletion strains, locus YMR078C, strain ctf18, stronger effect = lower value 1.01 | S. cerevisiae deletion strains, locus YMR125W, strain sto1, stronger effect = lower value 0.968 | S. cerevisiae deletion strains, locus YMR129W, stronger effect = lower value 0.986 | S. cerevisiae deletion strains, locus YMR205C, strain PFK2, stronger effect = lower value 0.984 | S. cerevisiae deletion strains, locus YMR223W, strain ubp8, stronger effect = lower value 0.987 | S. cerevisiae deletion strains, locus YMR231W, strain pep5, stronger effect = lower value 0.967 | S. cerevisiae deletion strains, locus YMR263W, strain SAP30, stronger effect = lower value 1.02 | S. cerevisiae deletion strains, locus YMR307W, strain GAS1, stronger effect = lower value 1.04 | S. cerevisiae deletion strains, locus YNL067W, strain RPL9B, stronger effect = lower value 1.01 | S. cerevisiae deletion strains, locus YNL071W, strain lat1, stronger effect = lower value 0.982 | S. cerevisiae deletion strains, locus YNL183C, strain NPR1, stronger effect = lower value 0.962 | S. cerevisiae deletion strains, locus YNL209W, strain ssb2, stronger effect = lower value 0.983 | S. cerevisiae deletion strains, locus YNL233W, strain BNI4, stronger effect = lower value 1.03 | S. cerevisiae deletion strains, locus YNL248C, strain rpa49, stronger effect = lower value 0.965 | S. cerevisiae deletion strains, locus YNL250W, strain rad50, stronger effect = lower value 1.03 | S. cerevisiae deletion strains, locus YNL271C, strain bni1, stronger effect = lower value 1.01 | S. cerevisiae deletion strains, locus YNL298W, strain CLA4, stronger effect = lower value 1.01 | S. cerevisiae deletion strains, locus YNL307C, strain MCK1, stronger effect = lower value 1.02 | S. cerevisiae deletion strains, locus YNL322C, strain KRE1 (second series), stronger effect = lower value 0.986 | S. cerevisiae deletion strains, locus YNR049C, strain mso1, stronger effect = lower value 0.989 | S. cerevisiae deletion strains, locus YNR052C, strain pop2, stronger effect = lower value 1.01 | S. cerevisiae deletion strains, locus YOL012C, strain htz1 0.985 | S. cerevisiae deletion strains, locus YOL147C, strain pex11, stronger effect = lower value 0.993 | S. cerevisiae deletion strains, locus YOR001W, strain rrp6, stronger effect = lower value 0.993 | S. cerevisiae deletion strains, locus YOR061W, strain CKA2, stronger effect = lower value 1.01 | S. cerevisiae deletion strains, locus YOR069W, strain VPS5, stronger effect = lower value 1.01 | S. cerevisiae deletion strains, locus YOR070C, strain gyp1, stronger effect = lower value 0.996 | S. cerevisiae deletion strains, locus YOR080W, strain dia2, stronger effect = lower value 0.99 | S. cerevisiae deletion strains, locus YOR083W, strain WHI5, stronger effect = lower value 0.982 | S. cerevisiae deletion strains, locus YOR106W, strain vam3, stronger effect = lower value 0.972 | S. cerevisiae deletion strains, locus YOR136W, strain idh2, stronger effect = lower value 1.01 | S. cerevisiae deletion strains, locus YOR144C, strain elg1, stronger effect = lower value 1 | S. cerevisiae deletion strains, locus YOR184W, strain ser1, stronger effect = lower value 1.02 | S. cerevisiae deletion strains, locus YOR231W, strain MKK1, stronger effect = lower value 0.981 | S. cerevisiae deletion strains, locus YOR265W, strain rbl2, stronger effect = lower value 0.977 | S. cerevisiae deletion strains, locus YOR270C, strain vph1, stronger effect = lower value 0.969 | S. cerevisiae deletion strains, locus YOR290C, strain snf2, stronger effect = lower value 0.988 | S. cerevisiae deletion strains, locus YOR316C, strain cot1, stronger effect = lower value 0.996 | S. cerevisiae deletion strains, locus YPL051W, strain arl3, stronger effect = lower value 0.977 | S. cerevisiae deletion strains, locus YPL078C, strain atp4, stronger effect = lower value 0.987 | S. cerevisiae deletion strains, locus YPL106C, strain sse1, stronger effect = lower value 0.973 | S. cerevisiae deletion strains, locus YPL240C, strain hsp82, stronger effect = lower value 0.989 | S. cerevisiae deletion strains, locus YPL241C, strain CIN2, stronger effect = lower value 1.01 | S. cerevisiae deletion strains, locus YPL256C, strain CLN2, stronger effect = lower value 0.978 | S. cerevisiae deletion strains, locus YPR119W, strain clb2, stronger effect = lower value 1 | S. cerevisiae deletion strains, locus YPR141C, strain kar3, stronger effect = lower value 1 | S. cerevisiae deletion strains, locus YPR163C, strain tif3, stronger effect = lower value 0.995 | S. cerevisiae deletion strains, locus YPR167C, strain met16, stronger effect = lower value 0.999 | S. cerevisiae deletion strains, strain wtn01, stronger effect = lower value 1.05 | S. cerevisiae strains, strain wild type, stronger effect = lower value 1.02
